According to PubChem BioAssay (NCATS):
Values without a mark were called inactive. How the calls were made is not given here.

These molecules were tested on HIV-1 nucleocapsid protein NCp7 (binding to TG oligonucleotide) (assay: HIV Nucleocapsid (AID 346;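 further: potency is for inhibitors that block NC binding and lower polarization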)). Conditions: HIV-1 NC / fluorescein-TGTGTGTG probe, fluorescence polarization.
In short: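 NCp7 100 nM + fluorescein TG4xF 10 nM; Hepes pH 7.5/250mM NaCl/1uM ZnCl2/0.004% PEG 20000; 1 hr RT; FP, 45 s exposure; oligo-only wells as negative control.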
Potency means the concentration at half of the fitted maximal effect.

Structure (SMILES) | Potency [µM]
Clc1ccccc1-c1cncnc1NCc1cccs1 | > 20
Cc1ccccc1-c1cc(NCCN2CCOCC2)ncn1 | > 20
Cc1noc(C)c1-c1nc(N2CCN(C)CC2)c2ccccc2n1 | > 20
CN1CCN(c2ncc3ncc(=O)n(CCc4ccccc4)c3n2)CC1 | > 20
COc1cccc(Cn2c(=O)c(CCc3ccccc3)nc3cnc(N4CCOCC4)nc32)c1 | > 20
O=S(=O)(c1ccccc1)N1CCC2(CCCN(c3ncccn3)C2)CC1 | > 20
CC(=O)N1CCC2(CC1)CCN(C(=O)Nc1cccc(C#N)c1)CC2 | > 20
CC(=O)N1CCC[C@@]2(CCN(C(=O)Nc3ccccc3)C2)C1 | > 20
N#Cc1ccc(CN2CC[C@@]3(CCCN(C(=O)c4ccco4)C3)C2)cc1 | > 20
CN(C)Cc1ccccc1-c1ccc2ncnc(N(C)C)c2c1 | > 20
Cn1cccc1C(=O)N1CCC2(CCN(Cc3ccncc3)CC2)CC1 | > 20
COC(=O)N1CCC2(CC1)CCN(c1ncccn1)CC2 | > 20
O=S(=O)(c1ccccc1)N1CCC2(CC1)CN(c1ccccn1)C2 | > 20
O=S(=O)(c1ccccc1)N1CCC2(CCN(c3ccc(-c4ccccc4)cc3)CC2)CC1 | > 20
CS(=O)(=O)Nc1cccc(-c2ccc3ncnc(Nc4ccc(F)cc4)c3c2)c1 | > 20
COc1ncc2nc(CCc3ccccc3)c(=O)n(CCC#N)c2n1 | > 20
c1nc(NC2CCNCC2)c2cc(-c3ccc4c(c3)OCO4)ccc2n1 | > 20
O=C(Nc1cccc(F)c1)N1CCCC2(CCN(C(=O)c3cc(C(F)(F)F)cc(C(F)(F)F)c3)CC2)C1 | > 20
N#CCCn1c(=O)c(CCc2ccccc2)nc2cnc(OCc3ccccc3)nc21 | > 20
COc1ccc(-c2nc3cnc(N4CCNCC4)nc3n(C)c2=O)cc1 | > 20

Structure (SMILES) | Potency [µM]
CC(C)NC(=O)N1CCC2(CC1)CCN(C(=O)c1ccco1)CC2 | > 20
Cn1c(=O)cnc2cnc(Nc3ccccc3)nc21 | > 4
Cn1cccc1C(=O)N1CCC2(CCN(C(=O)Nc3ccccc3)CC2)CC1 | > 20
COc1ccccc1CN1CCCC2(CCNCC2)C1 | > 4
COc1ccc2[nH]cc(CCNc3nc(-c4cccc(NS(C)(=O)=O)c4)nc4ccccc34)c2c1 | > 20
CNc1ccnc(-c2c(C)noc2C)n1 | > 20
O=c1cnc2cncnc2n1Cc1ccccc1 | > 4
COCCn1c(=O)c(-c2ccc(OC)cc2)nc2cnc(N3CCNCC3)nc21 | > 20
COCCNc1ncnc2ccc(-c3ccccc3CN(C)C)cc12 | > 20
N#Cc1cccc(-c2cncnc2NCc2ccccc2)c1 | > 20
CS(=O)(=O)N1CCC2(CCN(c3cccc(-c4ccccc4)c3)CC2)CC1 | > 20
CN(C)c1ncc2nc(CCc3ccccc3)c(=O)n(CCC#N)c2n1 | > 20
O=C(Oc1ccccc1)N1CCC[C@@]2(CCN(c3ccccc3)C2)C1 | > 20
O=c1cnc2cnc(Oc3ccccc3)nc2n1Cc1cccs1 | > 20
COc1ncc2nc(-c3cn(C)c4ccccc34)c(=O)n(CCc3ccccc3)c2n1 | > 20
Cc1noc(C)c1-c1cc(N(C)Cc2ccco2)ncn1 | > 20
Cc1noc(C)c1-c1nc(NCc2ccccc2)c2ccccc2n1 | > 20
COc1cccc(Cn2c(=O)cnc3cnc(Oc4ccccc4)nc32)c1 | > 4
CC(=O)N1CCC2(CC1)CCN(C(c1ccccc1)c1ccccc1)CC2 | > 20
COc1ccc2[nH]cc(CCNc3cc(-c4ccc5c(c4)OCO5)ncn3)c2c1 | > 20
